Source: PubChem
4-MU autofl: qHTS Assay for Spectroscopic Profiling in 4-MU Spectral Region; compound autofluorescence, 340/450 nm, 4-MU equivalents; active compounds read high; max dye-equivalent concentration, M; 11% of 59,000 active; in the data active = max dye-equivalent concentration above about 10 nM; inconclusive = mostly about 1.1 nM to 9.6 nM
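Compounds in 100 mM Tris, pH 8.0, incubated 15 min at room temperature, then fluorescence read at 340 nm excitation/450 nm emission. Signal converted to 4-MU dye-equivalent concentration using an on-plate six-point 4-MU standard curve.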
A350 autofl: qHTS Assay for Spectroscopic Profiling in A350 Spectral Region. max dye-equivalent concentration, M. 11% of 59,000 active. Compound autofluorescence, 340/450 nm, Alexa 350 dye-equivalents; active compounds read high. AID 590, 2007; in the data active = max dye-equivalent concentration above about 10 nM; inconclusive = mostly about 1.1 nM to 9.6 nM
HADH2 inh: qHTS Assay for Inhibitors of HADH2 (Hydroxyacyl-Coenzyme A Dehydrogenase, Type II) | 3-hydroxyacyl-CoA dehydrogenase type-2 (Homo sapiens), Q99714 | recombinant HADH2, NADH fluorescence, beta-hydroxybutyryl-CoA | Potency, µM (series often up to 57.1 µM), for the others: at the top dose activity change, negative = inhibition, most hits filed as inhibitors | 3.4% of 73,000 active | AID 886, 2007; note: potency is the fitted concentration of half-maximal effect; % is set by controls: 0 for no effect and ±100 for the full control effect; nearly all actives have a fitted effect of over 60% in size
Target sequence (Q99714 whole entry, looked up, one chain of several): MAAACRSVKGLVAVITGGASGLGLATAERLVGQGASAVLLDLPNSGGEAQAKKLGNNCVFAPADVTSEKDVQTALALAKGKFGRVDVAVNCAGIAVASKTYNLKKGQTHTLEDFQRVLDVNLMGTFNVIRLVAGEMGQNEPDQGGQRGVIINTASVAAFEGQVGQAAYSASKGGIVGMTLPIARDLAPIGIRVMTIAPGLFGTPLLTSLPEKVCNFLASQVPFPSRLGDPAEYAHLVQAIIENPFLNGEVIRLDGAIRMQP
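20 nM HADH2 + cpd, 15 min RT; add 1 mM NAD+/90 uM beta-hydroxybutyryl-CoA; kinetic fluorescence 360/450 nm, 4 min. Tris-HCl pH 9.0, 0.01% Tween-20.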
AID923: qHTS Assay for Allosteric/Competitive Inhibitors of Caspase-1: Spectroscopic Profiling in AFC Spectral Region. compound fluorescence, AFC spectral region (405/520 nm). Potency, µM (titrated, usually from 57.5 µM), for inactives: at the top dose fluorescence increase, hits mostly activators. 1.1% of 75,000 active. AID 923, 2007; note: potency is the fitted concentration of half-maximal effect; 0% is about no effect
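Baseline compound fluorescence (AFC region, 405 nm ex/520 nm em) taken from the intercept of kinetic reads with 50 nM caspase-1 and 5 uM Ac-WEHD-AFC; normalized to an on-plate AFC standard curve; compounds titrated up to 57 uM.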
CRE Fsk mod: Cell signaling CRE-BLA (Fsk stim) | CHO CRE-bla reporter (cAMP response element driving beta-lactamase), forskolin EC10, beta-lactamase ratio | Potency, µM (top dose mostly 38.2 µM), without a hit: at the top dose activity change, negative = inhibition, most hits filed as activators | 2.5% of 71,000 active | AID 662, 2007; active = well fitted activation curve with a large enough effect in the signal ratio, with a control signal flat, not every such curve was filed as active; inconclusive = small, poorly fitted or top-dose-only effect, or effect the other way, or a change in a side signal; the % refers to the signal ratio; note: potency is the fitted concentration of half-maximal effect; % of control where 0% means no effect
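Titrated compounds plus EC10 NKH 477 on CHO CRE-bla cells, 3 h, 37 °C. CCF4, 2 h RT. Ratio 460/530 nm → AC50.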
HSD17B inhib: qHTS Assay for Inhibitors of HSD17B4, hydroxysteroid (17-beta) dehydrogenase 4. 3-hydroxyacyl-CoA dehydrogenase type-2 (Homo sapiens), Q99714. recombinant HSD17B10, NADH fluorescence kinetic. Potency, µM (top dose mostly 57.1 µM), for inactives: at the top dose activity change, negative = inhibition, most hits filed as inhibitors. 7.6% of 75,000 active;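 note: the protocol describes HADH2 (HSD17B10) and not the HSD17B4 of the title; potency is the fitted concentration of half-maximal effect; % is set by controls: 0 for no effect and ±100 for the full control effect; nearly all actives have a fitted effect of over 70% in size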
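Enzyme plus compound, 15 min room temperature; substrate mix added (NAD+ 1 mM, beta-hydroxybutyryl-CoA 90 uM final); plates read kinetically for NADH fluorescence. HADH2 was His-tagged, E. coli-derived, 20 nM.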
* marks the source's active call; other numbers are inactive results; i = inactive; u = inconclusive; x = not tested or not shown; [ ] = another dose, or the depositor's remark. Only some compounds are listed: those with a hit (about 14% of all), similar ones and a draw of the others. Unless noted, calls come from the whole dose curve; as a rule, active = well fitted curve in the direction sought with a large enough effect; inconclusive = small, poorly fitted or top-dose-only effect, or another doubt; inactive = no such curve, though single readings can be large; an effect the other way counts as inactive or inconclusive.

SMILES	4-MU autofl	A350 autofl	HADH2 inh	AID923	CRE Fsk mod	HSD17B inhib
CCN(Cc1cc2cc(C)ccc2[nH]c1=O)C(=O)c1cccc(OC)c1	u	u	-6%	2%	u	25µM*
CCOC(=O)N1CCN(C(=O)c2cc3c(=O)n(C)c4ccccc4c3n2C)CC1	x	x	-13%	-1%	u	-16%
COc1cc(C(=O)N2CCN(c3cc(Cl)ccc3Cl)CC2)cc(OC)c1OC	x	x	4%	0%	2.5µM*	0%
CCN(Cc1cc2ccc(C)cc2[nH]c1=O)C(=O)c1cccnc1	u	u	8%	-2%	-3%	u
CCc1nnc(NC(=O)CSc2nc(-c3ccc(OC)cc3)ns2)s1	1.5e-08M*	1.8e-08M*	0%	0%	u	2%
COCC(=O)N1CCC2(CCCN(c3ccc(-c4ccccc4)cc3)C2)CC1	i	i	5%	2%	u	25µM*
Cc1ccc(Cc2c(C)nc3nc(SCC(=O)NCc4ccco4)nn3c2C)cc1	i	i	-18%	2%	u	13µM*
CC(=O)N1CCC2(CC1)CN(c1ccncc1)C2	i	i	-6%	0%	1%	-4%
CN(C)CCCSc1ccccc1NC(=O)/C=C\c1ccccc1	x	x	6%	-2%	u	-4%
O=C(Cc1ccccc1)Nc1ccc2oc(-c3cccnc3)nc2c1	u	u	298%	-1%	u	10µM*
Oc1ccccc1-c1nnc(COc2ccccc2)o1	x	x	13%	2%	-13%	u
Cc1ccccc1Cn1c(CN2CCN(C(=O)c3ccco3)CC2)nc2c1c(=O)n(C)c(=O)n2C	x	x	14%	-1%	u	-22%
NCC1CCC(N)C(O[C@@H]2C(O)[C@H](O[C@H]3OC(CO)C(O)C(N)C3O)[C@@H](N)C[C@H]2N)O1 (stereo partly specified)	x	x	x	-2%	x	4%
COc1ccc(NC(=O)c2cc(-c3cccs3)on2)cc1OC	3e-08M*	3e-08M*	u	-1%	28%	25µM*
CC1(C)CC(=O)c2sc(NC(=O)CN3C(=O)CCC3=O)nc2C1	x	x	-8%	-5%	-24%	-28%
O=C(NCCc1ccccc1)c1cc2ncc(Br)cn2n1	i	i	7%	0%	-3%	20µM*
COC(=O)CSc1nnc2n(-c3ccc(OC)cc3)c(=O)c3c4c(sc3n12)CCCCC4	2.2e-08M*	2.5e-08M*	x	x	x	x
CSc1nc2c(c(=O)[nH]1)C(c1cccs1)C1=C(CCCC1=O)N2 (stereo unspecified)	2.4e-08M*	2.2e-08M*	-13%	0%	-5%	32µM*
COc1cc2c(cc1OC)CN(Cc1nc3ccsc3c(=O)[nH]1)CC2	3.2e-08M*	4e-08M*	-7%	8%	8%	-23%
O=C1[C@@H]2[C@H]3C(=CC[C@@H]2C(=O)N1Cc1ccccc1)C1(OCCCO1)[C@H]1O[C@@H]1[C@H]3O	x	x	u	-2%[11.5 µM]	x	-5%[11.4 µM]
CCOC(=O)N1CCN(C(=O)CCCn2c(=O)[nH]c3ccccc3c2=O)CC1	u	u	-8%	0%	7%	20µM*
O=C(c1cc(C(F)(F)F)cc(C(F)(F)F)c1)N1CCC[C@@]2(CCN(c3ccccc3)C2)C1	i	i	7%	1%	-6%	-14%
COc1ccccc1CNc1ncncc1-c1cccc(C#N)c1	i	i	1%	0%	u	-7%
CC1=C(C(=O)Nc2cccc(C)n2)C(c2ccc3c(c2)OCO3)C2=C(CC(c3ccco3)CC2=O)N1 (stereo unspecified)	8e-08M*	8.1e-08M*	u	18%	u	u
COC(=O)[C@@H]1[C@@H](O)[C@]2(O)c3ccccc3O[C@]2(c2ccccc2)[C@H]1c1ccccc1	x	x	-4%[11.4 µM]	-1%[11.5 µM]	x	7%[11.4 µM]
SMILES	4-MU autofl	A350 autofl	HADH2 inh	AID923	CRE Fsk mod	HSD17B inhib
N#C/C(=C\NC(=S)c1ccncc1)c1nc2ccccc2s1	i	i	-18%[11.4 µM]	5%[11.5 µM]	-9%[7.6 µM]	-3%[11.4 µM]
Cc1ccc2[nH]c(=O)c(CN(Cc3ccco3)C(=O)c3ccncc3)cc2c1	u	u	-8%	0%	5%	u
CCN(CC)CCNC(=O)c1cc(Br)c(N)cc1OC	1.5e-07M*	2.2e-07M*	6%[25.6 µM]	0%	3%[17.1 µM]	5%
COC(=O)C1=C(C)Nc2ncnn2C1c1ccccn1 (stereo unspecified)	i	i	4%	-3%	u	-18%
COC(=O)c1ccc(C(/C=C/[C@@H](C)C(=O)NCc2ccc(OC)c(O)c2)NC(=O)OCc2ccccc2)cc1 (stereo partly specified)	x	x	18%	-3%	4%	-8%
CCN(CC)CCNC(=O)COc1ccc(OC)cc1	i	i	-2%[25.6 µM]	0%	-2%[17.1 µM]	-5%
O=C(c1cccc(F)c1)N1CCC2(CC1)CN(c1ncccn1)C2	i	i	-3%	0%	-3%	32µM*
Cc1cccc2c(=O)cc(C)n(CC(=O)N3CCOCC3)c12	5.3e-06M*	7.1e-06M*	14%	-1%	11%	3%
COCCc1ccc(OC[C@H](O)CNC(C)C)cc1	i	i	11%[25.6 µM]	1%[25.7 µM]	-3%[17.1 µM]	-2%[25.6 µM]
CC(C)CCn1nnnc1C(c1ccc(N(C)C)cc1)N1CCN(C(=O)c2ccco2)CC1 (stereo unspecified)	1.4e-08M*	1.5e-08M*	-3%	-3%	-2%	-14%
[Li+]	i	i	5%	0%	3%	4%
O=C(O)CSc1cccc2cccnc12	x	x	32µM*	1%	2%	25µM*
Cc1cccc(OCc2nnc(SCC(=O)N(C(C)C)C(C)C)n2Cc2ccco2)c1C	i	i	-5%	1%	13µM*	-23%
CN1c2ccccc2C(C)(C)C12C=Cc1cc(O)ccc1O2 (stereo unspecified)	x	x	13µM*	-2%	u	-12%
CN(Cc1ccccc1)c1nc2c(c(=O)[nH]c(=O)n2C)n1CCCSc1ncccn1	i	i	9%	2%	u	3%
COc1ccc(CNC(=O)CS(=O)Cc2nc(-c3ccc(C)cc3)oc2C)cc1 (stereo unspecified)	x	x	-14%	4%	6%	-8%
CC(=O)OCC1OC(C#Cc2ccc(C)cc2C)C=CC1OC(C)=O (stereo unspecified)	x	x	-20%[11.4 µM]	8%[11.5 µM]	x	-12%[11.4 µM]
CC(CC(=O)O)(CC(=O)O)c1ccccc1	i	i	-3%[11.4 µM]	1%[11.5 µM]	8%[7.6 µM]	0%[11.4 µM]
